Format in all cases: functional
In experiment [1] the target is Solute carrier family 2, facilitated glucose transporter member 1 (Homo sapiens) (UniProt P11166). Description: ST_JUDE_LEISH: Cytotoxicity at 2uM final concentration against transgenic Leishmania Mexicana promastigotes LmGLUT1 that are glucose transport deficient and complemented with the human glucose transporter GLUT1. Activity is measured by DNA content using SYBR green in vitro.

Experiment [2] deals with Hexose transporter 1 (Plasmodium falciparum) (UniProt O97467). The experiment in a line: ST_JUDE_LEISH: Cytotoxicity at 2uM final concentration against transgenic Leishmania Mexicana promastigotes LmPfHT that are glucose transport deficient and complemented with the Plasmodium falciparum hexose transporter. Activity is measured by DNA content using SYBR green in vitro.
Experiment [3] addresses Glucose transporter (Leishmania mexicana) (UniProt O61059). The experiment in a line: ST_JUDE_LEISH: Cytotoxicity at 2uM final concentration against transgenic Leishmania Mexicana promastigotes LmGT2 that are glucose transport deficient and complemented with the L. Mexicana glucose transporter 2. Activity is measured by DNA content using SYBR green in vitro.

The source of these data is ChEMBL document CHEMBL3433997, “St. Jude Leishmania screening dataset” (2016).

Chain of Solute carrier family 2, facilitated glucose transporter member 1 (Homo sapiens) (P11166 whole entry): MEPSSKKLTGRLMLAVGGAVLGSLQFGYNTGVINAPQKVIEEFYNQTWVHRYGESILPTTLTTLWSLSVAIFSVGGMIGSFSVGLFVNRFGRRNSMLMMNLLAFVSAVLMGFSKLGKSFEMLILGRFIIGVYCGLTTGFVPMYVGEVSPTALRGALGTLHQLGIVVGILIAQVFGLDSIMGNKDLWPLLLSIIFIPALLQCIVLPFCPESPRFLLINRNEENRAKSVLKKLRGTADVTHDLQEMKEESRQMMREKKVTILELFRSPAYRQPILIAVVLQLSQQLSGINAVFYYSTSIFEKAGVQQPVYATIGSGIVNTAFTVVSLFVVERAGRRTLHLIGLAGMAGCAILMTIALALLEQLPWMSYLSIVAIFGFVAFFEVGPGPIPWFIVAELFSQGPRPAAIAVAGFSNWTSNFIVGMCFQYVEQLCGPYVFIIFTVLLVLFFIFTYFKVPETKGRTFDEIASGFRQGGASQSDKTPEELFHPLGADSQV

What is called inhibition is the relative decrease from the control value, in per cent. As for `O=C(Nc1ccc2c(c1)CCN2C1CCN(Cc2cccc(F)c2F)C1)c1ccco1` (stereo not drawn), the inhibition in experiment [1] is 2.08%; in experiment [2] it was 1.62%; in experiment [3] it was 2.93%.
For `Cc1cc(O)c(-c2cccc(Oc3ccc(Cl)cc3)c2)c(C)n1`, the inhibition in experiment [1] is -1.02%; in experiment [2], 1.39%; in experiment [3], -3.29%.
`O=C(C=Cc1ccc(Cl)c(Cl)c1)NC1CCN(CCc2ccccc2)CC1`: the inhibition in experiment [1] was 0.9%; in experiment [2] it was 1.06%; in experiment [3] it was -4.41%.
The matching figures for `O=C(Nc1cc(C(F)(F)F)cc(C(F)(F)F)c1)c1cc(C(F)(F)F)cc(C(F)(F)F)c1`: 0.3%, -0.43% and 1.06%.
The matching figures for `COc1cc(C(C)C)ccc1N1CCN(CCCCNC(=O)c2ccc(NC(=O)c3ccc(Cl)cc3)cc2)CC1`: 4.1%, 1.59% and 2.26%.
For `CCNc1cc(C(=O)N[C@@H](Cc2ccccc2)[C@H](O)CNC(C)(C)CCCC(C)C)cc(N2CCCC2=O)c1`, in that order: 2.43%, 1.71% and 3.47%.
As for `COc1ccc2nccc(NC(=O)C3(O)CCC(NCc4ccc5c(c4)NCCS5)CC3)c2n1` (stereo not drawn), the inhibition in experiment [1] came to 15%; in experiment [2], 22.5%; in experiment [3] it was 7.11%.
For `COc1ccc(CCNCCCCCCNCCc2ccc(Cl)c(Cl)c2)cc1OC`, in that order: 4.21%, 3.9% and 3.76%.
As to `Cc1ccc2[nH]c3ccccc3c(=O)c2c1`, the inhibition in experiment [1] stood at 0.1%; in experiment [2], 1.92%; in experiment [3], 1.77%.
For `NCC1CCCN1Cc1ccc(-c2cccc(-c3nc4cc(F)ccc4[nH]3)c2)cc1` (stereo not drawn), in that order: 3.25%, 1.31% and 1.35%.
As to `COc1cc(C)ccc1S(=O)(=O)N1CCCCC(c2ccc(C(F)(F)F)cc2)=N1`, the inhibition in experiment [1] stood at 10.8%; in experiment [2], 11.2%; in experiment [3] it was 10.3%.
As to `CN(Cc1c(Cl)cnn1C)S(=O)(=O)c1ccc2ccccc2c1`, the inhibition in experiment [1] worked out at 5.51%; in experiment [2] it was 7.25%; in experiment [3], 5.64%.
Regarding `Cc1cc(C2CCN(CCCCNC(=O)c3ccc(NC(=O)c4ccc(Cl)cc4)cc3)CC2)c(C)cc1OCCN(C)C`, the inhibition in experiment [1] amounted to 9.34%; in experiment [2], 8.76%; in experiment [3], 9.76%.
For `N#Cc1ccc2c(c1)CCN(CCC1CCC(NC(=O)/C=C/c3cccc4ccccc34)CC1)CC2` (stereo not drawn), in that order: 4.36%, 9.02% and 2.63%.
In the case of `COc1ccc2c(c1)S(=O)(=O)N=C(N1CCCC1c1ccc(Cl)c(Cl)c1)N2C` (stereo not drawn), the inhibition in experiment [1] was -1.4%; in experiment [2], -0.89%; in experiment [3] it was -1.05%.
For `O=C(N[C@@H](Cc1ccccc1)[C@H](O)CNC1CCCc2ccccc21)c1cc(C2CCCC2)cc(N2CCCC2=O)c1` (stereo partly drawn), in that order: -0.02%, 0.77% and -0.94%.
For `CS(=O)(=O)Nc1cccc(-c2cnc3[nH]cc(-c4ccc(CN)cc4)c3c2)c1`, in that order: 4.62%, 4.04% and 3.33%.
For `O=C(N/C(=C/c1cccc([N+](=O)[O-])c1)c1nc2ccccc2[nH]1)c1cccc(Br)c1`, in that order: 2.64%, 1.64% and -0.27%.
Consider `COc1cccc(Nc2nc(C)cc(NC3CCN(Cc4ccccc4)CC3)n2)c1`, for which the inhibition in experiment [1] was determined as 5.81%; in experiment [2] it was 3.9%; in experiment [3], 0.8%.
Regarding `Cc1[nH]c(C)c(-c2ccc(OCc3cc(F)cc(F)c3)nc2)c(=O)c1Br`, the inhibition in experiment [1] is 3.26%; in experiment [2], 5.62%; in experiment [3] it was 0.58%.
The matching figures for `Cc1cc(NC(=O)NC(=N)N)ccc1Cl`: 6.27%, 5.72% and 3.21%.
Turning to `O=C(Nc1ccc(OC2CCN(Cc3ccc(F)cc3)CC2)c(Cl)c1)c1ccco1`, the inhibition in experiment [1] came out at 1.06%; in experiment [2], 1.1%; in experiment [3], 3.28%.
For `O=C(Nc1ccc(Br)cc1)c1cc(Br)ccc1NS(=O)(=O)c1cc(C(F)(F)F)cc(C(F)(F)F)c1`, the inhibition in experiment [1] was -2.23%; in experiment [2], 0.04%; in experiment [3], -0.28%.
For `CN1CCC(C(=O)N(Cc2ccc(-c3ccc(CNCCc4ccc(S(C)(=O)=O)cc4)cn3)cc2)C2Cc3ccccc3C2)CC1`, in that order: 0.67%, -0.29% and -0.85%.
In the case of `CNCCNCc1ccc(-c2ccc(-c3nc4cc(C(F)(F)F)ccc4[nH]3)s2)cc1`, the inhibition in experiment [1] turned out to be 2.21%; in experiment [2], 0.84%; in experiment [3] it was 0.73%.
For `COc1ccc(NC(=O)CCNc2cc(C)nc(NCc3ccccc3C)n2)cc1`, in that order: 5.23%, 5.4% and 3.93%.
The matching figures for `CCN(CC)C(=O)c1cnc(-c2ccccc2)nc1Oc1cccc(Cl)c1`: -0.46%, 2.57% and 3%.
On to `S=C(NCCc1ccccc1)Nc1ccc2ncsc2c1`, for which the inhibition is -0.85% in experiment [1], 1.14% in experiment [2] and -0.73% in experiment [3].
For `O=C(NC1CCCCC1)N(CCCn1ccnc1)Cc1csc(-c2ccc(CNCc3ccccc3)cc2)n1`, in that order: 0.1%, 0.82% and 1.34%.
Consider `COc1cc(C=NNc2cc(C)nc3c(OC)cccc23)cc(OC)c1OC`, for which the inhibition is 7.21% in experiment [1], 3.3% in experiment [2] and 3.68% in experiment [3].
Regarding `COc1cc(F)c2ncc(Cl)c(C(O)CN3CCC(NC(=O)c4ccc5c(n4)NC(=O)CO5)CC3)c2c1` (stereo not drawn), the inhibition in experiment [1] is 1.02%; in experiment [2], 0.57%; in experiment [3], -1.35%.
Consider `Cn1c(N)c(C(=O)CSc2ncc(-c3ccc(F)cc3)n2Cc2ccccc2)c(=O)n(C)c1=O`, for which the results for the inhibition in experiment [1], in experiment [2] and in experiment [3] were 2.53%, 1.62% and 3.15%, respectively.
Consider `Cc1cc(N2CCCC2)nc(Nc2ccc(NC(=O)C(C)(C)C)cc2)n1`, for which the inhibition was 0.4% in experiment [1], 2.7% in experiment [2] and -0.65% in experiment [3].
Consider `O=S(=O)(NCCN1CCCC1)c1ccc(-c2ccc(CNCc3ccccc3)cc2)cc1`, for which the inhibition in experiment [1] was 2.85%; in experiment [2], 1.2%; in experiment [3] it was -0.93%.
For the molecule `N#Cc1cccc(NC(=O)Nc2ccc(-c3csc(-c4nc5ccccc5[nH]4)c3)cc2)c1`, the inhibition came to 7.99% in experiment [1], 9.33% in experiment [2] and 3.91% in experiment [3].
Consider `CN(C)CCN(Cc1ccccc1-c1ccc(CNCCc2ccccc2)cc1)C(=O)NC1CCCCC1`, for which the values for the inhibition in experiment [1], in experiment [2] and in experiment [3] were 3.67%, 3.66% and 0.85%, respectively.
The matching figures for `CS(=O)(=O)c1ccc(CNCc2ccc(-c3cccc(-c4nc5cc(C(F)(F)F)ccc5[nH]4)c3)cc2)cc1`: 3.2%, 3.79% and 1.5%.
For `CCCCCCNC(=O)C1Cc2c([nH]c3ccc(Br)cc23)C2(CCN(CCc3ccccc3)CC2)N1` (stereo not drawn), in that order: 13.8%, 10.8% and 9.91%.
For `CC(C)c1ccc(-c2noc(SCC(=O)N3CCCCC3C)n2)cc1` (stereo not drawn), in that order: -2.1%, 1.89% and -2.55%.
In the case of `COc1ccc2nccc([C@@H](O)CN3CCC(NC(=O)/C=C/c4ccc5cc(C)[nH]c5c4)CC3)c2c1`, the inhibition in experiment [1] was 3.96%; in experiment [2], 3.03%; in experiment [3], 1.91%.
For `Cc1cccc2nc(-c3cccc(-c4ccc(NC(=O)Nc5cccc(C#N)c5)cc4)c3)[nH]c12`, in that order: 2.14%, 2.03% and -1.2%.
For `CCCNCc1ccc(-c2ccc(CNC3Cc4ccccc4C3)cc2)nc1`, in that order: -0.04%, 2.5% and 1.53%.
On to `O=C(NCc1ccccc1)NC(CCCN1CCC(Oc2cccc(Cl)c2)CC1)c1ccc(Cl)c(Cl)c1` (stereo not drawn), for which the inhibition is 2.71% in experiment [1], -0.32% in experiment [2] and -0.18% in experiment [3].
As to `COc1ccc(C=CC(=O)Nc2ccc(N3CCCC3)cc2)cc1`, the inhibition in experiment [1] is 1.15%; in experiment [2], -1.95%; in experiment [3], -1%.
On to `Cc1cc(Nc2ccc(Oc3ccc(Cl)cc3)cc2)nc(N)n1`, for which the values for the inhibition in experiment [1], in experiment [2] and in experiment [3] were 3.89%, 5.01% and 2.92%, respectively.
For `COc1ccc(NC(=O)Nc2ccc(-c3ccncc3)c(C(F)(F)F)c2)cc1N1CCN(C)CC1`, in that order: 13.1%, 12.6% and 9.27%.
For `CN1CCN(CCCN(Cc2csc(-c3ccc(CNCc4ccccc4)cc3)n2)S(=O)(=O)c2cccc3cccnc23)CC1`, in that order: 0.74%, 5.92% and 4.06%.
For `Cc1ccc2nc(-c3ccc(C(=O)NC4CCN(Cc5ccccc5)CC4)cc3)[nH]c2c1C`, in that order: 11.5%, 7.69% and 0.84%.
For the molecule `Fc1cccc(COc2ccc(Nc3ncnc4sc(C#CCNC5CCC5)cc34)cc2Cl)c1`, the inhibition in experiment [1] turned out to be 6.7%; in experiment [2] it was 5.05%; in experiment [3], 2.46%.
For the molecule `O=C(Nc1ccc(C(F)(F)F)cc1)c1cc(Br)cnc1NCCCn1ccnc1`, the inhibition in experiment [1] was -0.53%; in experiment [2], -4.7%; in experiment [3], -3.55%.
The matching figures for `O=C(CN1CCCC1)Nc1cccc(C(=O)Nc2cccc(C(F)(F)F)c2)c1`: 1.71%, 1.57% and 3.18%.
The matching figures for `COc1ccc(CNC(=O)c2cnc3cc(-c4c(C)noc4C)ccc3c2Nc2ccccc2C(C)(C)C)cc1`: 3.17%, 4.17% and 1.52%.
For `c1cc(CN2CCN(CCN3CCOCC3)CC2)cc(-c2ccc(-c3nc4ccccc4[nH]3)cc2)c1`, in that order: 10.9%, 6.81% and 9.58%.
On to `Nc1nc(N)c2c(ccc3c2ccn3Cc2ccccc2)n1`, for which the inhibition turned out to be 92.2% in experiment [1], 94% in experiment [2] and 86.1% in experiment [3].
With `CS(=O)(=O)c1cccc(-c2ccc3oc(C(N)=O)c(NC(=O)c4cccs4)c3c2)c1`, the inhibition in experiment [1] amounted to 7.71%; in experiment [2] it was 6.5%; in experiment [3], 5.71%.
Turning to `COc1ccc(NC(=O)c2ccc(-c3nc(-c4ccccc4)cs3)cc2)cc1N1CCN(C)CC1`, the values for the inhibition in experiment [1], in experiment [2] and in experiment [3] were 9.73%, 8.4% and 9.79%, respectively.
